Our source for the growth values is the supplement of paper PMC9262897, “Low-cost anti-mycobacterial drug discovery using engineered E. coli” (Nature Communications, 2022).

Each structure is given as a SMILES string. Structures can show the parent of a compound that is named as a salt. ± gives the standard deviation of the averaged measurements.

Common to all, as to test: growth (OD600 after 10 h); higher = more growth (less inhibition)
Experiment [1] has as its system E. coli TESEC Alr+ wild-type control. The conditions noted are these: compound 0.1 mM; raw OD600 reference: median of DMSO wells 0.241, cell-free background 0.041. The procedure:
(§1)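 TESEC Mtb Alr E. coli, or the Alr+ wild-type control, in 384-well plates with Prestwick library compounds at 0.1 mM and 1% DMSO, across arabinose induction levels of 1E3 to 1E7 nM. Growth is read as OD600 after 10 h at 37 °C in triplicate biological replicates.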

Experiment [2] relates to E. coli TESEC Mtb Alr. The conditions noted are these: compound 0.1 mM. Here is the method: as §1
Experiment [3] concerns E. coli TESEC Mtb Asd. Particulars: compound 0.1 mM. Here is the method:
(§2)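 TESEC E. coli strains in which the native enzyme is deleted and replaced by arabinose-inducible Mtb Asd, DapB, CysH or TrpD, each grown in its selective medium. Strains were screened against the Prestwick library at 0.1 mM and 1% DMSO in 384-well format at low and high arabinose induction. Growth is read as OD600 after 10 h in triplicate.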

The subject of experiment [4] is E. coli TESEC Mtb DapB. The conditions noted are these: compound 0.1 mM. Here is the method: as §2
Experiment [5] relates to E. coli TESEC Mtb Alr. Particulars: compound 0.1 mM. Here is the method: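 TESEC Mtb Alr E. coli (ΔaraC ΔtolC ΔentC Δalr ΔdadX, arabinose-inducible Mtb Alr) or the Alr+ wild-type control strain, grown in defined M9-fructose medium without D-alanine in 96-well plates with Prestwick library compounds at 0.1 mM and 1% DMSO. Low Alr induction is 0.1 µM arabinose and high induction is 10 mM arabinose.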
The source holds these as a separate data set.

Where [6] appears, read: arabinose 1000 nM, raw OD600 reference: median of DMSO wells 0.294, cell-free background 0.041.
[7] abbreviates: arabinose 10000 nM, raw OD600 reference: median of DMSO wells 0.264, cell-free background 0.041.
Setting [8] is: arabinose 100000 nM, raw OD600 reference: median of DMSO wells 0.201, cell-free background 0.041.
Where [9] appears, read: arabinose 1000000 nM, raw OD600 reference: median of DMSO wells 0.193, cell-free background 0.041.
Where [10] appears, read: arabinose 10000000 nM, raw OD600 reference: median of DMSO wells 0.146, cell-free background 0.041.
Where [11] appears, read: arabinose induction (level): High, raw OD600 reference: median of DMSO wells 0.331, cell-free background 0.041.
[12] abbreviates: arabinose induction (level): Low, raw OD600 reference: median of DMSO wells 0.417, cell-free background 0.041.
[13] abbreviates: arabinose induction (level): High, raw OD600 reference: median of DMSO wells […], cell-free background 0.041.
[14] abbreviates: arabinose induction (level): Low, raw OD600 reference: median of DMSO wells 0.227, cell-free background 0.041.
[15] abbreviates: arabinose 100 nM, raw OD600 reference: median of DMSO wells 0.413, cell-free background 0.052.
[16] abbreviates: arabinose 10000000 nM, raw OD600 reference: median of DMSO wells […], cell-free background 0.052.

For the molecule `O=C1c2c(O)ccc(O)c2C(=O)c2c(NCCNCCO)ccc(NCCNCCO)c21` [Mitoxantrone dihydrochloride], the growth came out at 0.355 ± 0.0023 in experiment [1]; 0.3551 ± 0.0031 in experiment [2] (setting [6]); 0.3438 ± 0.0024 in experiment [2] (setting [7]); 0.3501 ± 0.0014 in experiment [2] (setting [8]); 0.3506 ± 0.001 in experiment [2] (setting [9]); 0.3496 ± 0.0028 in experiment [2] (setting [10]). The growth in experiment [3] (setting [11]) came to 0.36 ± 0.0066; in experiment [3] (setting [12]), 0.3445 ± 0.0031; in experiment [4] (setting [13]), 0.348 ± 0.0055; in experiment [4] (setting [14]), 0.348 ± 0.0049; in experiment [5] (setting [15]), 0.231 ± 0.0097; in experiment [5] (setting [16]), 0.292 ± 0.025.

Turning to `CC(C(=O)O)c1ccc(C(=O)c2cccs2)cc1` (configuration not stated) [Suprofen], the growth was 0.2321 ± 0.0022 in experiment [1]; 0.263 ± 0.015 in experiment [2] (setting [6]); 0.254 ± 0.008 in experiment [2] (setting [7]); 0.205 ± 0.0094 in experiment [2] (setting [8]); 0.214 ± 0.0056 in experiment [2] (setting [9]); 0.138 ± 0.0024 in experiment [2] (setting [10]). For the same molecule, the growth in experiment [3] (setting [11]) is 0.368 ± 0.056; in experiment [3] (setting [12]), 0.365 ± 0.054; in experiment [4] (setting [13]), 0.213 ± 0.0048; in experiment [4] (setting [14]) it was 0.196 ± 0.029; in experiment [5] (setting [15]), 0.382 ± 0.01; in experiment [5] (setting [16]), 0.3826 ± 0.0029.

Take `O=C(O)[C@H]1/C(=C/CO)O[C@@H]2CC(=O)N21` [Clavulanate potassium salt]: the growth in experiment [1] stood at 0.155 ± 0.0016; in experiment [2] (setting [6]), 0.0502 ± 0.0035; in experiment [2] (setting [7]), 0.0477 ± 0.0036; in experiment [2] (setting [8]), 0.0582 ± 0.0016; in experiment [2] (setting [9]), 0.195 ± 0.0057; in experiment [2] (setting [10]) it was 0.0991 ± 0.0015. In addition, the growth in experiment [3] (setting [11]) turned out to be 0.535 ± 0.033; in experiment [3] (setting [12]), 0.387 ± 0.062; in experiment [4] (setting [13]), 0.182 ± 0.0081; in experiment [4] (setting [14]), 0.164 ± 0.012; in experiment [5] (setting [15]), 0.0839 ± 0.04; in experiment [5] (setting [16]), 0.101 ± 0.017.

`CCCc1nc2c(C)cc(-c3nc4ccccc4n3C)cc2n1Cc1ccc(-c2ccccc2C(=O)O)cc1` [Telmisartan]: the growth in experiment [1] stood at 0.208 ± 0.0078; in experiment [2] (setting [6]), 0.271 ± 0.02; in experiment [2] (setting [7]), 0.291 ± 0.011; in experiment [2] (setting [8]), 0.19 ± 0.016; in experiment [2] (setting [9]), 0.228 ± 0.0023; in experiment [2] (setting [10]), 0.156 ± 0.0075. Besides, the growth came out at 0.2439 ± 0.00056 in experiment [3] (setting [11]); 0.41 ± 0.024 in experiment [3] (setting [12]); 0.273 ± 0.0084 in experiment [4] (setting [13]); 0.307 ± 0.039 in experiment [4] (setting [14]); 0.283 ± 0.052 in experiment [5] (setting [15]); 0.337 ± 0.018 in experiment [5] (setting [16]).

As for `Cc1scc2c1N(C(=O)CN1CCN(C)CC1)c1ccccc1NC2=O` [Telenzepine dihydrochloride], the growth in experiment [1] was 0.242 ± 0.0054; in experiment [2] (setting [6]), 0.309 ± 0.0066; in experiment [2] (setting [7]), 0.241 ± 0.0053; in experiment [2] (setting [8]), 0.208 ± 0.012; in experiment [2] (setting [9]), 0.162 ± 0.0049; in experiment [2] (setting [10]), 0.153 ± 0.0031. Also, the growth was 0.321 ± 0.083 in experiment [3] (setting [11]); 0.442 ± 0.025 in experiment [3] (setting [12]); 0.1919 ± 0.0014 in experiment [4] (setting [13]); 0.264 ± 0.071 in experiment [4] (setting [14]); 0.407 ± 0.011 in experiment [5] (setting [15]); 0.338 ± 0.0097 in experiment [5] (setting [16]).

Take `C1CCC(C(CC2CCCCN2)C2CCCCC2)CC1` (configuration not stated) [Perhexiline maleate]: the growth in experiment [1] stood at 0.0393 ± 0.0002; in experiment [2] (setting [6]), 0.0389 ± 0.00046; in experiment [2] (setting [7]), 0.03913 ± 0.00021; in experiment [2] (setting [8]), 0.0407 ± 0.00064; in experiment [2] (setting [9]) it was 0.03897 ± 0.00023; in experiment [2] (setting [10]), 0.0389 ± 0.0004. Also, the growth in experiment [3] (setting [11]) was 0.04767 ± 0.00047; in experiment [3] (setting [12]), 0.048 ± 0.0016; in experiment [4] (setting [13]), 0.0462 ± 0.0004; in experiment [4] (setting [14]) it was 0.0474 ± 0.002; in experiment [5] (setting [15]), 0.168 ± 0.18; in experiment [5] (setting [16]) it was 0.0522 ± 0.0012.
